HP1b binding inh: blocks HP1-beta chromodomain binding to methylated histone tails; P83916; AlphaScreen HP1-beta / biotin-H3K9me3 peptide binding; Potency, µM (top dose mostly 114 µM), inactives show top-dose activity change, negative = inhibition, most hits filed as inhibitors; 0.56% of 390,000 active; AID 540317; further: nearly all actives have a fitted effect of over 70% in size
Target sequence (P83916 whole entry, looked up): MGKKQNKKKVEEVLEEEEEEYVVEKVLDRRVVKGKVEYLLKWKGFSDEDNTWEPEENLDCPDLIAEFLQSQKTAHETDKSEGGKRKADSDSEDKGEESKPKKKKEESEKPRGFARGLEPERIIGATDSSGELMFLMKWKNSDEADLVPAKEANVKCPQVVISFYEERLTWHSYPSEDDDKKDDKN
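Compound inhibition of the preformed complex between 50 nM HP1-beta and 50 nM biotinylated H3K9me3 peptide was read by AlphaScreen. Buffer was PBS pH 7.4 with 0.01% Tween-20. Incubations ran 30 min at room temperature, with 10 ug/mL donor/acceptor beads.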
BAZ2B block: BAZ2B (human) inhibition; Q9UIF8; AlphaScreen BAZ2B-H3K14Ac peptide displacement; Potency, µM (titrated, usually from 114 µM), without a hit: at the top dose activity change, negative = inhibition, actives largely listed as inhibitors; 4.4% of 360,000 active; AID 504333; further: on the % scale 0 is the no-effect control and ±100 the full control effect; nearly all actives have a fitted effect of over 60% in size
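Protein-peptide AlphaScreen: BAZ2B 50 nM, b-H3K14Ac 50 nM, 1x PBS pH 7.4 + 0.01% Tween-20. Preincubation 30 min RT; cpd 30 min RT (top 110 uM); beads 20 min RT, light-protected.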
L3MBTL1 block: blocks human L3MBTL1. Q9Y468. AlphaScreen L3MBTL1–H3K9me1 peptide binding. 0.66% of 230,000 active. Potency, µM (top dose mostly 57.1 µM), inactives show at the highest dose activity, negative = inhibition, most hits filed as inhibitors. AID 485360; further: on the % scale 0 is the no-effect control and ±100 the full control effect; nearly all actives have a fitted effect of over 60% in size
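AlphaScreen assay: L3MBTL1 (50 nM final) was preincubated 30 min at room temperature with biotinylated H3(1-15)K9me1 peptide (75 nM final), then 30 min with library compounds; streptavidin donor and nickel chelate acceptor beads (10 ug/mL final) added, 30 min dark.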
G9a inh: blocks human histone lysine methyltransferase G9a. 8.8% of 350,000 active. AID 504332. G9a H3K9 monomethylation, AlphaScreen, 2 h. Q96KQ7. Potency, µM (top dose mostly 102 µM), inactives show at the highest dose activity, negative = inhibition, hits mostly inhibitors; further: on the % scale 0 is the no-effect control and ±100 the full control effect; nearly all actives have a fitted effect of over 75% in size
Target sequence (Q96KQ7 913-1193 limits assumed): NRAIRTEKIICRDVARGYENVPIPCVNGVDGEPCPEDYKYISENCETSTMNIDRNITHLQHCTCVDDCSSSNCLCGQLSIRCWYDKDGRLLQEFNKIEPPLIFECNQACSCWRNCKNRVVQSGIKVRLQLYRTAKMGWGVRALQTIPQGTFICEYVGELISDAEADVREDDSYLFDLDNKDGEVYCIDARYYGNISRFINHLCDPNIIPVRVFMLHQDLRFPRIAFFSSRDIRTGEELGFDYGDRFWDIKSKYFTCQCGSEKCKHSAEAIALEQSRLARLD
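Using a bead-based AlphaScreen, monomethylated H3K9 product from 2 h room-temperature reactions (G9a 20 nM, peptide 500 nM, SAM 20 uM) was detected with 0.5 ug/mL rabbit anti-H3K9me1 antibody.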
JMJD2A Tudor inh: JMJD2A Tudor domain (human) inhibition. O75164. Potency, µM (highest dose often 114 µM), without a hit: at the top dose activity change, negative = inhibition, most hits filed as inhibitors. 4.4% of 390,000 active. AlphaScreen JMJD2A-Tudor / H3K4me3 peptide binding; further: on the % scale 0 is the no-effect control and ±100 the full control effect; nearly all actives have a fitted effect of over 50% in size
Starred values were filed as active, the others as inactive; ? = inconclusive; . = no result given; [ ] = remark or other dose. Rows were chosen to be rich in hits. Some 11% of all compounds tested hit in one or more screens of this group. The call rests on the fitted dose curve; in most records, active means well fitted inhibition curve with a large enough effect; inconclusive means small, poorly fitted or top-dose-only effect; inactive means no such curve, though single readings can be large or run the other way. Potency means the concentration at half of the fitted maximal effect.

SMILES | HP1b binding inh | BAZ2B block | L3MBTL1 block | G9a inh | JMJD2A Tudor inh
COc1cc(Nc2nc(-c3ccccc3)c3cc(C)ccc3n2)cc(OC)c1OC | -23% | ? | -24% | 40µM* | ?
CN(C)CCN(C(=O)c1cccc(Cl)c1)c1nc2c(Cl)cccc2s1 | -11% | 2% | 8% | 45µM* | ?
O=c1/c(=C/c2cn(-c3ccccc3)nc2-c2ccc(F)cc2)sc2nc3ccccc3n12 | . | 2% | 0% | -1%[59 µM] | .
CCCn1ccc2c(OCC(=O)Nc3ccc(F)cc3F)cccc2c1=O | 21% | -2% | . | -3%[59 µM] | -4%
O=C1CCN(CCc2ccccc2)CCN1C(CSc1ccc(Br)cc1)c1ccccc1 (stereo not given) | 23% | . | . | . | ?
CC(=O)c1ccc(NC(=O)CSC2=NS(=O)(=O)c3cc(Cl)ccc3N2)cc1 | 8% | -8% | -3% | ? | -11%
COc1ccccc1-c1c(C)nn2c(-c3ccccc3)cc(-c3ccccc3)nc12 | 40% | 2% | . | 6%[59 µM] | 3%
COCCN(Cc1nc2ccccc2c(=O)[nH]1)C(=O)COc1cccc(C(C)=O)c1 | 31% | -4% | 5% | 51%[12.7 µM] | -11%
Cc1ccn2c(=O)c(C(=O)NCCc3ccc(S(N)(=O)=O)cc3)c(O)nc2c1 | 25% | 1% | . | -43%[59 µM] | -18%
CCOC(=O)/C(N=Nc1ccc2c(c1)OCO2)=C(\C)O | -21% | ? | . | ? | 50µM*
Cc1nnc(SCC(=O)Nc2ccc(N(C)C)cc2)[nH]c1=O | -12% | ? | . | ? | -35%
O=C1CC(Nc2ccc(N3CCOCC3)cc2)C(=O)N1c1cccc(C(F)(F)F)c1 (stereo not given) | -15% | 56µM* | ? | 14µM* | ?
Cc1ccc(S(=O)(=O)Nc2c(O)c3ccccc3oc2=O)cc1 | 46% | -3% | . | 28µM* | -14%
Oc1ccc(CN2CCc3ccccc3C2)c2cccnc12 | -18% | 5.6µM* | . | ? | 10µM*
COc1cccc(-c2ccnc3c(-c4ccc(F)cc4)c(C)nn23)c1 | 54% | -5% | . | 6%[59 µM] | -9%
COc1cccc(/C=C/C(=O)Nc2ccc3nc(N4CCN(C)CC4)cc(C)c3c2)c1OC | -2% | ? | . | ? | ?
O=C(NCCc1ccccc1)c1ccc2c(=O)[nH]c3c(C(=O)NCC4CCCO4)sc(=S)n3c2c1 (stereo not given) | ? | 35µM* | . | -11%[0.501 µM] | 45µM*
CC1CCN(S(=O)(=O)c2ccc3c(c2)N(CC(=O)N(C)Cc2ccccc2)C(=O)CO3)CC1 | 42% | -20% | . | 7%[59 µM] | -10%
Cc1cc(F)ccc1NCC(=O)Nc1ccccc1Br | 4% | 6% | -1% | 50µM* | -18%
Cc1cc(C)cc(NC(=O)CSc2cc(C)[nH]c(=O)n2)c1 | 36% | -4% | . | 8%[59 µM] | -3%
C#CCOCCOCCOCCNc1nc(N2CCN(C(=O)[C@H](CCC(=O)O)n3cc([C@@H](N)[C@H](C)CC)nn3)CC2)nc(N2CCN(C(=O)[C@H](CCCCN)n3cc([C@@H](N)CC(N)=O)nn3)CC2)n1 | -14% | . | -7% | . | 5.6µM*
O=C(COC(=O)C1CCN(S(=O)(=O)c2cc([N+](=O)[O-])ccc2Cl)CC1)Nc1ncc(Cl)cc1Cl | ? | 32µM* | -93% | -18%[0.501 µM] | 25µM*
CCn1c2ccccc2c2nc3cc(S(=O)(=O)N4CCOCC4)ccc3nc21 | ? | 1% | 14% | 2.2µM* | -9%[57.1 µM]
COCCN(C(=O)COC(=O)c1ccccc1NCc1ccco1)c1c(N)n(Cc2ccccc2)c(=O)[nH]c1=O | 22% | -30% | -7% | 79µM* | -16%
O=C(CSc1ccc(-c2ccco2)nn1)N1CCCCC1 | 24% | ? | . | 22µM* | -5%
SMILES | HP1b binding inh | BAZ2B block | L3MBTL1 block | G9a inh | JMJD2A Tudor inh
O=C(Cc1cccs1)N1CCN(c2ccc(F)cc2)CC1 | 25% | 4% | 1% | 9%[59 µM] | -1%
CC1=CN2C(=N)/C(=C/c3ccc(C)o3)C(=O)N=C2S1 | 14% | ? | -9% | -4%[59 µM] | -6%
O=C1C(=O)N(CCCn2ccnc2)C(c2cccnc2)/C1=C(/O)c1ccc(F)cc1 (stereo not given) | 18% | ? | 6% | -8%[59 µM] | ?
COc1ccc(CNC(=S)Nc2ccc3nc(N4CCOCC4)cc(C)c3c2)cc1 | 13% | -36% | . | -51% | ?
CN(CCCNC(=O)c1cccc(N2CCCC2=O)c1)c1ccccc1 | 14% | -25% | -22% | 8.9µM* | -27%
CCOC(=O)c1c(NC(=O)CSc2nnc(CNc3ccc(OC)cc3)n2C)sc(C)c1C | 20µM* | 45µM* | . | ? | 50µM*
CCc1ccc(-n2nc(CO)c(C(=O)NCCc3ccccc3)n2)cc1 | 36% | 4% | . | 12%[59 µM] | -11%
CC(=O)c1c(C)[nH]c(C(=O)OCC(=O)Nc2cc(S(=O)(=O)N3CCCC3)ccc2Cl)c1C | 19% | -5% | 2% | 18%[59 µM] | -7%
O=C(Cn1c2ncccc2c(=O)n1-c1ccccc1)Nc1ccc(F)c(F)c1 | 8% | -17% | . | 1%[59 µM] | 0%
Cc1ccc(NS(=O)(=O)c2ccc3c(ccn3C)c2)cc1C | . | . | . | . | -17%
CCOc1ccccc1N1CCN(Cc2cccc(OC)c2O)CC1 | 14% | -11% | -1% | -5%[59 µM] | -23%
CCN1C(=O)/C(=C2\SC(=S)N(CC3CCCO3)C2=O)c2ccccc21 (stereo not given) | . | 10µM* | . | 4µM* | .
NC(Cc1cccc2nsnc12)C(=O)O (stereo not given) | 5% | -5% | 2% | ? | 7.1µM*
O=C(CSc1ccc(-c2ccccc2)nn1)c1ccccc1 | 39% | 4% | 18% | ? | -19%
CCCOc1ccc(C2C(=O)N(C3CCC(C)CC3)CC(=O)N2Cc2cccc(OC)c2)cc1OC (stereo not given) | 44% | -1% | . | 6%[59 µM] | -9%
COc1cc(NC(c2ccccc2)c2ccccc2)cc(OC)c1OC | -7% | 45µM* | -11% | 40µM* | -22%
CO[C@@]1(NC(=O)C2SC(=C(C(N)=O)C(=O)O)S2)C(=O)N2C(C(=O)O)=C(CSc3nnnn3C)CS[C@@H]21 (stereo not given in full) | -2% | 50µM* | 7.9µM* | 16µM* | 25µM*
Cc1ccc2cc(/C=C(\C#N)C(N)=O)c(N3CCCCC3)nc2c1 | 45% | -5% | -7% | 24%[59 µM] | -1%
COc1cc(/C=C/C(=O)OCC(=O)NCc2ccco2)ccc1O | 8% | -17% | -7% | 40µM* | -11%
C=CC(=O)Nc1ccc(N(C)c2ccnc(Nc3ccc(N4CCN(C)CC4)cc3)n2)cc1 | ? | . | ? | . | 35µM*
COc1cc(OC)cc(C(=O)NCCS(=O)(=O)N2CCN(Cc3ccccc3)CC2)c1 | 54% | -1% | ? | 4%[0.501 µM] | -9%
COc1ccc(/C=N/NC(=O)CN2CCCC2)cc1 | 34% | -4% | 2% | 3% | -16%
CCOc1ccc(C(=O)Nc2ccc3oc(-c4cccc5ccccc45)nc3c2)cc1 | 6% | 1% | . | 0%[59 µM] | -15%
C=CCn1c(SCC#N)nc2cc(Cl)ccc2c1=O | 28%[57 µM] | . | . | . | 5%[57.1 µM]
CC12CC3(C)CC(C)(C1)CC(C(=O)Nc1nn[nH]n1)(C2)C3 | 11% | ? | . | 35µM* | 50µM*

Assay outcomes (PubChem)
